# Screening data from PubChem BioAssay.
# PABP FP inh = PABP-poly(A) binding inhibition | P11940 | PABP-poly(A) RNA binding, fluorescence polarization | actives 1% (n = 290,000) | inhibition, % at 35 µM;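 further: calls also rest on retests at 20 µM and on dose response follow-up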
# PERK inh = blocks human PERK kinase; Q9NZJ5; CHO PERK-DD fusion, SEAP luminescence translation reporter; actives 0.17% (n = 220,000); inhibition, % at 5.6 µM;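 active means inhibition above the mean inhibition of all tested compounds plus 3 SD, set separately per screening campaign, cut at about 2.9% in these data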;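 further: PERK kinase domain activated by AP20187 dimerizer at 100 nM; 0% = DMSO with dimerizer and 100% = rapamycin at 8.4 µM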
# Target sequence (Q9NZJ5 whole entry, looked up, the tested form may be a part): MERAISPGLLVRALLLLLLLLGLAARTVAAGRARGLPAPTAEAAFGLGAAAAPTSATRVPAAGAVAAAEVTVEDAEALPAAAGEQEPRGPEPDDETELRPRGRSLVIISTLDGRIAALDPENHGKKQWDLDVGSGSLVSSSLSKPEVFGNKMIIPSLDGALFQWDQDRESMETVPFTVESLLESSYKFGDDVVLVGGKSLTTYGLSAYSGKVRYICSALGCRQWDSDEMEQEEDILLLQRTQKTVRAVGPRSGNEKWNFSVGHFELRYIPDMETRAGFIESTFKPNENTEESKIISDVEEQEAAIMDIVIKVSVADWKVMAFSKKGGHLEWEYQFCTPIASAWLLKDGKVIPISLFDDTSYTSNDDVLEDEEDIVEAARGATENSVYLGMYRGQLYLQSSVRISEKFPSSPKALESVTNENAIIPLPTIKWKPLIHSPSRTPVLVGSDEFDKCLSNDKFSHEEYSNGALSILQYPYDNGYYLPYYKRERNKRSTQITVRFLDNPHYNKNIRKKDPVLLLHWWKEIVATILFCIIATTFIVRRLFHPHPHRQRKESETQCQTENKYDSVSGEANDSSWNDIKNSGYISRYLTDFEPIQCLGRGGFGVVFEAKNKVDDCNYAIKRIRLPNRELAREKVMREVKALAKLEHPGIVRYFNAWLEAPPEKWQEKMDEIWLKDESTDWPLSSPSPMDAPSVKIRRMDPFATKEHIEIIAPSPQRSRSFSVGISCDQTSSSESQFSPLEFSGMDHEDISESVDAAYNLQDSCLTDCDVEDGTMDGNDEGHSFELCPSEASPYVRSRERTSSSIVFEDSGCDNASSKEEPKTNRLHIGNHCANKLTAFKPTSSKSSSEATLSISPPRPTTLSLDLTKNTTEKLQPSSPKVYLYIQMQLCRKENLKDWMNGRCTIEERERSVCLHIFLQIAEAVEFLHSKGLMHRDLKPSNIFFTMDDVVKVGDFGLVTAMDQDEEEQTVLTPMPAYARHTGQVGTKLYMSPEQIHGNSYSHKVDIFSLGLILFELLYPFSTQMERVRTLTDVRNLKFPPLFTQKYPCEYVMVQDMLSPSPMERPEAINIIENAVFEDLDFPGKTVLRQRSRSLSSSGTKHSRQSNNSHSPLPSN
# eIF4E-4G inh = inhibitors of eIF4E and eIF4G interaction in translation initiation | actives 0.37% (n = 220,000) | inhibition, % at 21.7 µM | P63073+Q04637 | TR-FRET eIF4E-eIF4GI(517-606) binding, 2 h;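 active means inhibition above about 30%, limit read from the data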;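 further: 0% = full FRET control wells and 100% = background wells lacking eIF4GI fragment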
# eIF4H FP inh = inhibitors of RNA binding by human eIF4H | inhibition, % at 35 µM | actives 0.94% (n = 290,000) | eIF4H fluorescence polarization binding assay | Q15056 | AID 2012;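 further: calls also rest on retests at 20 µM and on dose response follow-up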
# PABP1 MLLE inh = blocks PAM2 peptide binding to the PABP1 MLLE domain; AID 588489; GST-MLLE / FITC-PAM2 fluorescence polarization; inhibition, % at 20 µM; P11940; actives 0.36% (n = 360,000); in the data active means inhibition above about 35%, passing the limit was not always enough;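 further: plate controls were DMSO wells with GST-MLLE for no effect and wells lacking GST-MLLE protein for full effect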
# Starred values were filed as active, the others as inactive; ? = inconclusive; · = no result shown; + = active, no number. A selection: hits, their analogues and other compounds. The true share with any hit is near 1.6%. Unless noted, how the calls were made is not given here.
SMILES,PABP FP inh,PERK inh,eIF4E-4G inh,eIF4H FP inh,PABP1 MLLE inh
N#CCCN(Cc1cccnc1)C(=S)NCc1ccco1,-6,0,1,14,30
N#Cc1c(N)nc2c(c1-c1ccccc1)CCCC2,-13,1,0,-1,5
COc1ccc(NC(=O)CSc2nc(O)cc(=O)n2-c2ccc(OC)cc2)cc1,6,·,·,7,2
Cc1ccc2c(c1)C(c1ccccc1)C(=O)O2 (stereo unspecified),-4,0,-8,-1,-5
CN(C(=O)CN1C(=O)c2cccc(N)c2C1=O)C1CCCCC1,·,·,·,·,40*
Cn1ccc(C(=O)OCC(=O)c2ccccc2)n1,2,-1,3,-9,5
COC(=O)c1ccc(OCC(=O)c2ccccc2)cc1,-9,-1,-2,-1,2
O=[N+]([O-])c1cc(/C=N/Nc2nc3ccccc3[nH]2)c(O)cc1O,8.4*,0,10,80*,·
COc1cc(OC)cc(C(=O)NC2CCSC2=O)c1 (stereo unspecified),7,0,-4,-1,-4
COC(=O)c1ccc(C(=O)OC)c(NC(=O)CSCC(=O)O)c1,-5,3.1*,2,5,3
CC(=O)Oc1ccc(Nc2ccccc2)cc1,6,1,4,-5,-7
Cc1ccc(S(=O)(=O)Cc2ccc([N+](=O)[O-])cc2)cc1,75*,·,·,98*,8
CC(C)(C)[C@H]1C=C(C(=O)O)O[C@@H](OCCCCO)C1,·,·,·,·,6
Oc1cc(NCCc2cccnc2)cc2cccnc12,·,·,·,·,50*
Nc1c(NCc2ccccc2F)c(=O)[nH]c(=O)n1Cc1ccccc1,51*,0,-8,51*,1
Cc1ccc(N(Cc2cc3cccc(C)c3[nH]c2=O)S(=O)(=O)c2ccccc2)c(C)c1,35,·,·,0,-131
Cc1ccccc1NS(=O)(=O)c1ccc(C(=O)NCC(c2ccco2)N2CCCCC2)cc1 (stereo unspecified),·,·,·,·,5
Cc1ccc(C)c(S(=O)(=O)Nc2ccc(O)c(Sc3ncn[nH]3)c2)c1,55*,1,7,79*,18
COc1ccc(C(=S)N2CCN(c3ccccc3Cl)CC2)cc1OC,22,-1,-2,8,40*
Cc1ccc(OCC(=O)N/N=C/c2ccc([N+](=O)[O-])o2)cc1,-7,1,-6,23,3
C/C(=N\Nc1ccc(C(=O)O)cc1)c1nc2ccccc2n1C,116*,0,-2,+,·
O=c1oc2ccccc2c(Nc2cccc(O)c2)c1[N+](=O)[O-],71*,1,0,84*,0
O=C(NC(=S)Nc1cccc2c(O)cccc12)c1ccco1,55*,·,·,66*,25
Cc1nn(-c2nc(-c3ccco3)cc(C(F)(F)F)n2)c(C)c1Cl,-2,0,-11,0,-6
CCCN(CCC)CCNC(=O)c1cc2c(=O)n(CC)c3ccccc3c2s1,12,-1,97*,0,-7
SMILES,PABP FP inh,PERK inh,eIF4E-4G inh,eIF4H FP inh,PABP1 MLLE inh
CCCn1c(CCNc2nc(-c3ccc(Cl)c([N+](=O)[O-])c3)cs2)nc2cc(Cl)c(Cl)cc21,-3,·,·,1,-94
CC(C)c1ccc(NC(=O)C2CC(=O)Nc3nc4ccccc4n32)cc1 (stereo unspecified),8,1,-4,-2,2
CC(C)Cn1c(N2CCN(C(=O)c3cccs3)CC2)nc2ccccc21,7,-1,-10,-5,-4
COC(=O)c1cc2ccccn2c2c(C(=O)OC)c(C(=O)OC)cc1-2,15,-1,-6,1,9
CCN(CC)c1ccc(NC(=O)CCS(=O)(=O)c2ccc(Br)cc2)c(C)c1,42*,·,·,93*,-10
Oc1ccccc1C1Nc2cccc3cccc(c23)N1,72*,1,13,95*,0
O=[N+]([O-])c1ccc(Cl)c(C2Nc3cccc4cccc(c34)N2)c1,60*,-2,-10,97*,22
Cc1ccc(O)c(NC(=S)NC(=O)/C=C/c2ccccc2)c1,17,·,·,7,41*
CC(Cc1ccccc1)C(=O)N[C@@H](CO)Cc1ccccc1 (stereo partly specified),71*,0,8,+,-2
Cc1ccc(Sc2nnc(Cc3ccccc3)c3ccccc23)cc1,-4,0,·,-16,22
Cc1[nH]n(C(N)=S)c(=O)c1N=Nc1cccc([N+](=O)[O-])c1C,-4,·,·,-3,22
